# About 79,000 compounds went through this panel and 15% of them were active in at least one assay; those are over-represented in the sample as a whole. Values without a mark were called inactive. No stated cut-off is given here; in the data, active means growth inhibition above about 70%; inactive means the rest.
# Test: NCI Yeast Anticancer Drug Screen. Data for the mlh1 rad18 strain (AID 175)
# Settings: S. cerevisiae mlh1 rad18 strain growth inhibition; at 50.0 µM; hits give high values
# In short: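 A repair-deficient yeast strain is exposed to test compound, and growth is scored relative to vehicle-treated controls.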
row,Compound,growth inhibition [%]
1,CC1(C(=O)O)CCCC1C(=O)O (stereo not given),12.1
2,COc1cccc2cc(C(=O)Nc3ccccc3)c(=N)oc12,-43
3,O=C(O)CCn1cnc2c(=S)nc[nH]c21,-16.5
4,CN(C)CC(C)(C)C(=O)c1ccc(F)cc1,12.3
5,CCc1nnc(CC)n1N,38.2
6,O=C(Nc1ccc2c(c1)C(O)c1ccccc1-2)C(F)(F)F (stereo not given),16.1
7,CC(=O)OC(C)(C)c1ccc2c(c1)C(=O)C[C@@H]1[C@](C)(C#N)CCC[C@]21C,35.5
8,Fc1cccc(-c2nnc(-c3ccccc3)o2)c1,-1.65
9,CC[C@]12CCCN3CCc4c(n(c5ccccc45)C(=O)C1)[C@@H]32,31.1
10,O=C(/C=C/c1ccc(O)cc1)c1cc(O)cc(O)c1,13.8
11,COc1ccc2c(c1)CCCN1Cc3cc(OC)c(OC)cc3CC21 (stereo not given),-3.9
12,OCCSCCCCCSCCO,-15.3
13,O=C(O)c1ccc(C2C3C=CC(C3)C2[N+](=O)[O-])cc1 (stereo not given),-35.5
14,[N-]=[N+]=NC(=O)c1ccc(S(=O)(=O)c2ccc(F)cc2)cc1,38.5
15,CCN1C(=O)N(CC)C2(CC(=O)c3ccccc3O2)C1=O (stereo not given),19.6
16,COC(=O)C(O)c1ccc(C(C)C)cc1 (stereo not given),-9.2
17,O=CNCC1(c2ccccc2)CCNCC1,-4.6
18,OC1CCCCC1[n+]1ccccc1 (stereo not given),-0.55
19,CCN(CC)CCN(C)C(=O)C(=O)c1ccccc1,-8.2
20,O=C1CCCC/C1=C\c1ccc([N+](=O)[O-])cc1,40.4

row,Compound,growth inhibition [%]
1,CCC(=O)c1c2c(cc3ccccc13)CCCC2,34
2,O=C1c2ccccc2C(=O)c2c(Nc3ccc(Nc4cccc5c4C(=O)c4ccccc4C5=O)c4c3C(=O)c3ccccc3C4=O)cccc21,-26.8
3,CC1(C)OCC(Cc2ccc3c(c2)OCO3)CO1,2.25
4,COC(=O)c1nc(N)nc(C(=O)OC)c1C(=O)c1ccc(Cl)cc1Cl,-3.25
5,CN(c1ccccc1)S(=O)(=O)c1ccc(Cl)cc1,25.9
6,O=C(CC(C(=O)O)S(=O)(=O)O)Nc1ccc(S(=O)(=O)c2ccc(NC(=O)CC(C(=O)O)S(=O)(=O)O)cc2)cc1 (stereo not given),-11.3
7,N/C(=N\S(=O)(=O)c1cc(C(F)(F)F)cc(C(F)(F)F)c1)c1ccncc1,24.7
8,COC(=O)CCC(=O)Nc1cc(Cl)ccc1Cl,6.3
9,COc1ccc(/C=C2\N=C(N/N=C\C(O)C(O)C(O)C(O)CO)NC2=O)cc1 (stereo not given),-49.8
10,CC1=NC=C(O)c2ccccc2O1,21.4
11,FC(F)(F)c1ccc2nc[nH]c2c1,6.95
12,C=C1c2c(cc3c(c2O)c(=O)c2ccccc2n3C)OC1(C)C,-25.4
13,O=C(Nc1ccccn1)c1ccccc1,31.8
14,CCn1nc(C)c2c1C(=O)NCC(=O)N2,-2.3
15,COc1ccccc1/C=N/Nc1nnc2c3ccccc3c3ncccc3c2n1,-34
16,O=c1cc(-c2ccccc2)[nH]c2ncccc12,-65.8
17,COc1ccc(C(=O)c2ccccc2)c(OC(=O)Nc2c(Cl)cccc2Cl)c1,22.6
18,C=CCSc1nc2ccc(N3C(=O)C4C5C=CC(C5)C4C3=O)cc2s1 (stereo not given),-27.9
19,O=[N+]([O-])c1ccc(-c2noc(-c3ccccc3)c2C2=NCCN2)cc1,7.6
20,Cc1c(C)c2cc3c(=O)c(CCl)coc3c(C)c2oc1=O,-5.95
